# Experimental data as given in ChEMBL document CHEMBL5606458, “ASAP - ZIKV NS2B-NS3 protease fluorescence single point” (2024).
# Hit rate of the full screen: of about 2,700 compounds, about 160 (5.9%) showed an effect of 50% or more. Shown is part of a subset that was picked to be rich in strong results.
# Target: Nonstructural protein 3 (Zika virus) (UniProt A0A024AXB9)
# [1] = PRVABC59, Concentration 50.0 uM, Number of replicates 1.0
# [2] = PRVABC59, Concentration 15.0 uM, Number of replicates 1.0
# Sequence of Nonstructural protein 3 (Zika virus) (A0A024AXB9 as listed by the source): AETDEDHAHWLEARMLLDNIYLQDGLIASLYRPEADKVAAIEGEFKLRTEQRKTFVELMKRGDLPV
smiles,measurement,setting,value
COc1cc(NC(=O)C2CCN(c3ccc(C=O)cc3)CC2)cc(OC)c1,inhibition,[1],28%
O=Cc1ccc(N2CCC(C(=O)Nc3c(Cl)cc(Cl)cc3Br)CC2)cc1,inhibition,[1],22.3%
O=Cc1ccc(N2CCC(C(=O)Nc3cc(Cl)cc([N+](=O)[O-])c3O)CC2)cc1,inhibition,[1],93.4%
O=Cc1ccc(N2CCC(C(=O)Nc3cc(Cl)ccc3Br)CC2)cc1,inhibition,[1],19.5%
O=Cc1ccc(N2CCC(C(=O)Nc3ccc([N+](=O)[O-])cc3Cl)CC2)cc1,inhibition,[1],39.8%
O=Cc1ccc(N2CCC(C(=O)Nc3cc(Cl)cc(Cl)c3O)CC2)cc1,inhibition,[1],92.4%
O=Cc1ccc(N2CCC(C(=O)Nc3ccc(O)cc3[N+](=O)[O-])CC2)cc1,inhibition,[1],38.4%
O=Cc1ccc(N2CCC(C(=O)Nc3cc(Cl)c(O)c(Cl)c3)CC2)cc1,inhibition,[1],98.7%
O=Cc1ccc(N2CCC(C(=O)Nc3cc(Cl)c(F)c(Cl)c3)CC2)cc1,inhibition,[1],20.1%
O=Cc1ccc(N2CCC(C(=O)Nc3ccc(Cl)c(Cl)c3)CC2)cc1,inhibition,[1],22.8%
Cc1cc(-c2nn(C)cc2NC(=O)c2ccccc2C(F)(F)F)[nH]n1,inhibition,"PRVABC59, Concentration 49.5 uM, Number of replicates 2.0, Standard deviation 1.8946804704330402 %",-3.15%
same,inhibition,"PRVABC59, Concentration 99.01 uM, Number of replicates 2.0, Standard deviation 0.666066751064398 %",-1.39%
same,inhibition,"PRVABC59, Concentration 198.0 uM, Number of replicates 2.0, Standard deviation 1.3743584908968294 %",2.3%
O=C(Nc1cnc(Br)c(Cl)n1)c1cc(Cl)ccc1NS(=O)(=O)c1ccc(Oc2ccccc2Cl)cc1,inhibition,[2],20.6%
O=Cc1ccc(N2CCC(C(=O)NCCc3ccc(C(F)(F)F)cc3)CC2)cc1,inhibition,[1],25.7%
CCOC(=O)c1cc(Cn2cc(C3CCNCC3)c(C)n2)on1,inhibition,"PRVABC59, Concentration 49.5 uM, Number of replicates 2.0, Standard deviation 3.597880558823145 %",-0.431%
same,inhibition,"PRVABC59, Concentration 99.01 uM, Number of replicates 2.0, Standard deviation 3.9852172616025077 %",-1.41%
same,inhibition,"PRVABC59, Concentration 198.0 uM, Number of replicates 2.0, Standard deviation 1.6156285466659275 %",-2.54%
CC1(C)[C@H]2CC[C@]1(C)[C@H](NC(=O)C1CCN(c3ccc(C=O)cc3)CC1)C2,inhibition,[1],-4.03%
O=Cc1ccc(N2CCC(C(=O)Nc3cccc(Cl)c3Br)CC2)cc1,inhibition,[1],21%
c1cnc(N2CCOCC2)c(CN2CC[C@H](c3c[nH]c4ccccc34)C2)c1,inhibition,"PRVABC59, Concentration 49.5 uM, Number of replicates 2.0, Standard deviation 0.5816150455075427 %",4.93%
same,inhibition,"PRVABC59, Concentration 99.01 uM, Number of replicates 2.0, Standard deviation 1.6761828626765602 %",10.2%
same,inhibition,"PRVABC59, Concentration 198.0 uM, Number of replicates 2.0, Standard deviation 1.4600963075359947 %",18.9%
Nc1ccc(Cl)c2cccnc12,inhibition,"PRVABC59, Concentration 99.9 uM, Number of replicates 2.0, Standard deviation 7.433905478836123 %",-9.18%
Nc1cccc2c(Cl)ccnc12,inhibition,"PRVABC59, Concentration 49.95 uM, Number of replicates 2.0, Standard deviation 13.26082141913299 %",25%
same,inhibition,"PRVABC59, Concentration 99.9 uM, Number of replicates 2.0, Standard deviation 5.807935528538471 %",61.3%
Nc1ccc(Cl)c2ncccc12,inhibition,"PRVABC59, Concentration 49.95 uM, Number of replicates 2.0, Standard deviation 10.856665376334321 %",2.86%
same,inhibition,"PRVABC59, Concentration 99.9 uM, Number of replicates 2.0, Standard deviation 9.901328830284072 %",10.8%
Cc1ccc(CN(C(=O)C2CCN(c3ccc(C=O)cc3)CC2)C2CC2)s1,inhibition,[1],27.6%
Cc1cc(CO)c2cccc(NC(=O)c3nc(N)n[nH]3)c2n1,inhibition,"PRVABC59, Concentration 49.95 uM, Number of replicates 2.0, Standard deviation 1.6810779662500097 %",28.9%
same,inhibition,"PRVABC59, Concentration 99.9 uM, Number of replicates 2.0, Standard deviation 2.6897269039186593 %",60.8%
Cc1cc(CO)c2cccc(Cc3cccc(NC(=O)c4nc(N)n[nH]4)c3)c2n1,inhibition,"PRVABC59, Concentration 49.95 uM, Number of replicates 2.0, Standard deviation 3.2981012364268594 %",-0.767%
same,inhibition,"PRVABC59, Concentration 99.9 uM, Number of replicates 2.0, Standard deviation 3.2421151330326254 %",4.54%
Cc1cc(CO)c2cccc(NC(=O)CCN)c2n1,inhibition,"PRVABC59, Concentration 49.95 uM, Number of replicates 2.0, Standard deviation 0.34164167967973086 %",58.9%
same,inhibition,"PRVABC59, Concentration 99.9 uM, Number of replicates 2.0, Standard deviation 0.25939261057290325 %",94.2%
CC(=O)N[C@@H](CCCN)C(=O)Nc1cccc2c(Cl)cc(C)nc12,inhibition,"PRVABC59, Concentration 99.9 uM, Number of replicates 2.0, Standard deviation 3.96053156793845 %",2.63%
Cc1cc(CO)c2cccc(NC(=O)Cc3cccc(CN)c3)c2n1,inhibition,"PRVABC59, Concentration 49.95 uM, Number of replicates 2.0, Standard deviation 2.002239649301327 %",8.36%
same,inhibition,"PRVABC59, Concentration 99.9 uM, Number of replicates 2.0, Standard deviation 0.9082841415474754 %",22.1%
Cc1cc(CO)c2cccc(Cc3ccccc3NC(=O)c3nc(N)n[nH]3)c2n1,inhibition,"PRVABC59, Concentration 49.95 uM, Number of replicates 2.0, Standard deviation 1.1858913556413317 %",-1.17%
same,inhibition,"PRVABC59, Concentration 99.9 uM, Number of replicates 2.0, Standard deviation 1.6592298829189325 %",2.56%
CC(=O)N[C@@H](CCCCN)C(=O)Nc1cccc2c(Cl)cc(C)nc12,inhibition,"PRVABC59, Concentration 49.95 uM, Number of replicates 2.0, Standard deviation 3.802363243631691 %",19.9%
same,inhibition,"PRVABC59, Concentration 99.9 uM, Number of replicates 2.0, Standard deviation 2.8723353743500515 %",37.2%
Cc1cc(CO)c2cccc(NC(=O)[C@@H](N)CCN)c2n1,inhibition,"PRVABC59, Concentration 49.95 uM, Number of replicates 2.0, Standard deviation 10.156724992387474 %",7.81%
same,inhibition,"PRVABC59, Concentration 99.9 uM, Number of replicates 2.0, Standard deviation 27.740304464442595 %",6.58%
Cc1cc(Cl)c2cccc(NC(=O)CCN)c2n1,inhibition,"PRVABC59, Concentration 49.95 uM, Number of replicates 2.0, Standard deviation 0.2024559271573544 %",95.1%
same,inhibition,"PRVABC59, Concentration 99.9 uM, Number of replicates 2.0, Standard deviation 0.15816464699422608 %",91.2%
O=C(Nc1c(Cl)cncc1Cl)c1cc(Cl)ccc1NS(=O)(=O)c1ccc(Oc2ccccc2Cl)cc1,inhibition,[2],22%
O=Cc1ccc(N2CCC(C(=O)NC[C@@H](c3ccc(Cl)cc3)N3CCCC3)CC2)cc1,inhibition,[1],18.7%
O=Cc1ccc(N2CCC(C(=O)Nc3nc4cc(Cl)ccc4s3)CC2)cc1,inhibition,[1],22.7%
CN1CCN(c2ccccc2NC(=O)C2CCN(c3ccc(C=O)cc3)CC2)CC1,inhibition,[1],22.1%
CC(=O)N[C@@H](CCCN)C(=O)Nc1cccc2cccnc12,inhibition,"PRVABC59, Concentration 49.95 uM, Number of replicates 2.0, Standard deviation 1.6196420224622259 %",19.2%
same,inhibition,"PRVABC59, Concentration 99.9 uM, Number of replicates 2.0, Standard deviation 2.0688397621434533 %",38.7%
O=C(Nc1cccc2cccnc12)C1CCNCC1,inhibition,"PRVABC59, Concentration 49.95 uM, Number of replicates 2.0, Standard deviation 0.5440976068370852 %",42.6%
same,inhibition,"PRVABC59, Concentration 99.9 uM, Number of replicates 2.0, Standard deviation 0.5440976068370852 %",92%
N[C@@H]1CCCC[C@H]1C(=O)Nc1cccc2cccnc12,inhibition,"PRVABC59, Concentration 99.9 uM, Number of replicates 2.0, Standard deviation 1.8980185851288 %",-8.2%
O=C(c1cc(Cl)ccc1NS(=O)(=O)c1ccc(Oc2ccccc2Cl)cc1)N1CCC(O)(c2ccc(Cl)cc2)CC1,inhibition,[2],26.1%
O=C(N[C@@H](CO)Cc1ccccc1)c1cc(Cl)ccc1NS(=O)(=O)c1ccc(Oc2ccccc2Cl)cc1,inhibition,[2],33.2%
O=C(N[C@H](c1ccccc1)c1ccco1)c1cc(Cl)ccc1NS(=O)(=O)c1ccc(Oc2ccccc2Cl)cc1,inhibition,[2],53.4%
O=C(NCC(c1ccccc1)c1ccccc1)c1cc(Cl)ccc1NS(=O)(=O)c1ccc(Oc2ccccc2Cl)cc1,inhibition,[2],12.2%
O=C(N[C@@H](Cc1ccccc1)c1ccccc1)c1cc(Cl)ccc1NS(=O)(=O)c1ccc(Oc2ccccc2Cl)cc1,inhibition,[2],28.3%
O=C(NC(c1ccccc1)c1ccccc1)c1cc(Cl)ccc1NS(=O)(=O)c1ccc(Oc2ccccc2Cl)cc1,inhibition,[2],55%
O=C(N[C@H](CO)CC1CCCCC1)c1cc(Cl)ccc1NS(=O)(=O)c1ccc(Oc2ccccc2Cl)cc1,inhibition,[2],40.7%
O=C(N[C@H](CO)Cc1ccc(Cl)cc1)c1cc(Cl)ccc1NS(=O)(=O)c1ccc(Oc2ccccc2Cl)cc1,inhibition,[2],50.2%
O=C(N[C@@H](c1ccccc1)c1ccc(Br)cc1)c1cc(Cl)ccc1NS(=O)(=O)c1ccc(Oc2ccccc2Cl)cc1,inhibition,[2],8.89%
C[C@@H](NC(=O)c1cc(Cl)ccc1NS(=O)(=O)c1ccc(Oc2ccccc2Cl)cc1)c1cccc(Br)c1,inhibition,[2],35.8%
Cc1ccc2ccccc2c1NC(=O)c1cc(Cl)ccc1NS(=O)(=O)c1ccc(Oc2ccccc2Cl)cc1,inhibition,[2],26.4%
O=Cc1ccc(N2CCC(C(=O)N3CCC(Oc4ncccn4)CC3)CC2)cc1,inhibition,[1],25.2%
O=Cc1ccc(N2CCC(C(=O)Nc3cc(Cl)nc(Cl)n3)CC2)cc1,inhibition,[1],17.4%
O=C(O)c1cccc(NC(=O)c2cccc(Br)c2)c1,inhibition,"PRVABC59, Concentration 49.5 uM, Number of replicates 2.0, Standard deviation 2.5009940749301487 %",-0.982%
same,inhibition,"PRVABC59, Concentration 99.01 uM, Number of replicates 2.0, Standard deviation 3.0157213975013266 %",0.926%
same,inhibition,"PRVABC59, Concentration 198.0 uM, Number of replicates 2.0, Standard deviation 3.887437163113113 %",4.65%
CC(C)(CNC(=O)c1cc(Cl)ccc1NS(=O)(=O)c1ccc(Oc2ccccc2Cl)cc1)c1cccc(Cl)c1,inhibition,[2],47.6%
